This is an account of results in ChEMBL document CHEMBL1961873, “Compounds: GSK PKIS; Assays: Nanosyn kinase panel” (2012).

The term inhibition denotes the drop in the measured response relative to a control, in per cent.

Assay [1] has as its target T1, Muscle, skeletal receptor tyrosine-protein kinase (Homo sapiens) (UniProt O15146).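 Note: reported value is the mean percent inhibition of MuSK kinase.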
T1 sequence (whole entry): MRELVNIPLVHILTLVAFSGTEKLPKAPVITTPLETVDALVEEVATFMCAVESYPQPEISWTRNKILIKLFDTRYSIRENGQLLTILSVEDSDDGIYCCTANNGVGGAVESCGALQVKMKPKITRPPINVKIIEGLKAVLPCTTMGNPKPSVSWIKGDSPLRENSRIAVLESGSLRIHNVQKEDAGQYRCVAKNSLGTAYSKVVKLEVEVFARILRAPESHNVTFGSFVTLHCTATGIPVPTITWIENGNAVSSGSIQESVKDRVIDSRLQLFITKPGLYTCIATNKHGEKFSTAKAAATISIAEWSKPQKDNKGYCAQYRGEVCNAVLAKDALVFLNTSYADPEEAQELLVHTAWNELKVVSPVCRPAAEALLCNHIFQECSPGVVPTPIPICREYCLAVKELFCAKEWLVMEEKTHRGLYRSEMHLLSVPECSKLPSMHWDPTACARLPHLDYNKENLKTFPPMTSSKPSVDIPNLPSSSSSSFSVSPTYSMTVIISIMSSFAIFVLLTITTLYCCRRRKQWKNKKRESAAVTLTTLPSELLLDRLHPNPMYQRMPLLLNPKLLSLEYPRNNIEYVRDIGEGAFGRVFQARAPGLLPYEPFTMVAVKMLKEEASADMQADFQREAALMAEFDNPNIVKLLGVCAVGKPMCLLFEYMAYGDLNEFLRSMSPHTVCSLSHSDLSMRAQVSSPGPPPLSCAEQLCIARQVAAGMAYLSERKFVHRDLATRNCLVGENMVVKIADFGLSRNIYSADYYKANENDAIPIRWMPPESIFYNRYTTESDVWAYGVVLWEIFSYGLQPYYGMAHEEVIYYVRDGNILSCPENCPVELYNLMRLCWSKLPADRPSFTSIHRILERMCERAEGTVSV
The conditions noted are these: at 1 µM.

Assay [2] deals with Platelet-derived growth factor receptor alpha (Homo sapiens) (UniProt P16234). The conditions noted are these: at 0.1 µM.
Sequence of Platelet-derived growth factor receptor alpha (Homo sapiens) (P16234 whole entry): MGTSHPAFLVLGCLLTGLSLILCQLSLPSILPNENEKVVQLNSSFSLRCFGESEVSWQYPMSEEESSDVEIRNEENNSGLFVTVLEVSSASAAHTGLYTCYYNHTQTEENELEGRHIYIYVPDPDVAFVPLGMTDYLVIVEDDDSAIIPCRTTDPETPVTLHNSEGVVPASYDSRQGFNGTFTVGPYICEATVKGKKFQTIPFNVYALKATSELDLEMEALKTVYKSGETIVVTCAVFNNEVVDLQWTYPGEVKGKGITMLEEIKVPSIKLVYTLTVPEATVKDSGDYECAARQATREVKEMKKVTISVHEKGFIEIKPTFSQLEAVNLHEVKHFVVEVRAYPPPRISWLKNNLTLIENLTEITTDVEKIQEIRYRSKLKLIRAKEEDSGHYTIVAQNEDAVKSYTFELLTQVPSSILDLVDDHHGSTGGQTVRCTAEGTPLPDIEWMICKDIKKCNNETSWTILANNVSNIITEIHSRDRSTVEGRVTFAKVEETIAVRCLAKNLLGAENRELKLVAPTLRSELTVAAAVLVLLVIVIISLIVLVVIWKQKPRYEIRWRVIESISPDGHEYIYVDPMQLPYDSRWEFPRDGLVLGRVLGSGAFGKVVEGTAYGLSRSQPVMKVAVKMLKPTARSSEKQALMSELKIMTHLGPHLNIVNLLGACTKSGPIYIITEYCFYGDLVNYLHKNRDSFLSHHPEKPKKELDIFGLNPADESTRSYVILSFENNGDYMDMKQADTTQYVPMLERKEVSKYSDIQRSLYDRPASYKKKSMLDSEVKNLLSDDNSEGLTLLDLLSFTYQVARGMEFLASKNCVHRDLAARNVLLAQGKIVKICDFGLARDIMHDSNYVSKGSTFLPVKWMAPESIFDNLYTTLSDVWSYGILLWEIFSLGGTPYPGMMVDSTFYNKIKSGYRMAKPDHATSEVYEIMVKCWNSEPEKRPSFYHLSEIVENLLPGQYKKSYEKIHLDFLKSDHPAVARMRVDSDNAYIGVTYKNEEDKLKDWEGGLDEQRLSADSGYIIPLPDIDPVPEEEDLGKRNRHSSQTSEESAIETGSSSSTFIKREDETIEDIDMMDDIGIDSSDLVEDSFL
Assay [3] has the same target. To be noted: at 1 µM.
The subject of assay [4] is Platelet-derived growth factor receptor alpha (Homo sapiens), P16234 [D842V]. The conditions noted are these: at 0.1 µM.
The test system is the same in assay [5]. To be noted: at 1 µM.
Assay [6] has as its system Platelet-derived growth factor receptor alpha (Homo sapiens), P16234 [T674I]. The conditions noted are these: at 0.1 µM.
The test system is the same in assay [7]. The conditions noted are these: at 1 µM.
Assay [8] relates to Platelet-derived growth factor receptor alpha (Homo sapiens), P16234 [V561D]. To be noted: at 0.1 µM.
Sequence of Platelet-derived growth factor receptor alpha (Homo sapiens), P16234 [V561D] (P16234 whole entry V561D): as the sequence (P16234 whole entry) above, with V561D counted along it
The test system is the same in assay [9]. The conditions noted are these: at 1 µM.
The target of assay [10] is Platelet-derived growth factor receptor beta (Homo sapiens) (UniProt P09619). The conditions noted are these: at 0.1 µM.
For assay [11] the target is unchanged. To be noted: at 1 µM.
In assay [12] the target is Tyrosine-protein kinase FRK (Homo sapiens) (UniProt P42685). The conditions noted are these: at 0.1 µM.
Sequence of Tyrosine-protein kinase FRK (Homo sapiens) (P42685 whole entry): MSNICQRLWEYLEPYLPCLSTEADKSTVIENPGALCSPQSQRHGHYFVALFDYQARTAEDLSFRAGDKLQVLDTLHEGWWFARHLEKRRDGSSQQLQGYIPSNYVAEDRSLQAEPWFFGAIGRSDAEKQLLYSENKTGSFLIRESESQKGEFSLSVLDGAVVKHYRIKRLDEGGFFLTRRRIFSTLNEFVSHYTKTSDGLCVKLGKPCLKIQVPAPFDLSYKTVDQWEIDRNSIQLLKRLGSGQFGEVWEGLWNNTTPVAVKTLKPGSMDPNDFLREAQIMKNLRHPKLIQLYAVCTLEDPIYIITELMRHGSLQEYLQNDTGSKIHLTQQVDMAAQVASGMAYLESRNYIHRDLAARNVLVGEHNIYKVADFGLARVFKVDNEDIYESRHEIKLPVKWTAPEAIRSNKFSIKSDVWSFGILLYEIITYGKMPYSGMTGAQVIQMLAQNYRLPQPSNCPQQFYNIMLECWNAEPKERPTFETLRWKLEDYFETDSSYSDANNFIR
The target is the same in assay [13]. To be noted: at 1 µM.
Assay [14] addresses Protein-tyrosine kinase 2-beta (Homo sapiens) (UniProt Q14289). To be noted: at 0.1 µM.
Assay [15] shares this target. To be noted: at 1 µM.
Assay [16] has as its target Proto-oncogene tyrosine-protein kinase receptor Ret (Homo sapiens) (UniProt P07949). To be noted: at 0.1 µM.
Assay [17] shares this target. The conditions noted are these: at 1 µM.
Assay [18] deals with Proto-oncogene tyrosine-protein kinase receptor Ret (Homo sapiens), P07949 [V804L]. The conditions noted are these: at 0.1 µM.
Assay [19] shares this test system. The conditions noted are these: at 1 µM.
For assay [20], the system named is Proto-oncogene tyrosine-protein kinase receptor Ret (Homo sapiens), P07949 [Y791F]. The conditions noted are these: at 0.1 µM.

Sequence of Protein-tyrosine kinase 2-beta (Homo sapiens) (Q14289 whole entry, looked up): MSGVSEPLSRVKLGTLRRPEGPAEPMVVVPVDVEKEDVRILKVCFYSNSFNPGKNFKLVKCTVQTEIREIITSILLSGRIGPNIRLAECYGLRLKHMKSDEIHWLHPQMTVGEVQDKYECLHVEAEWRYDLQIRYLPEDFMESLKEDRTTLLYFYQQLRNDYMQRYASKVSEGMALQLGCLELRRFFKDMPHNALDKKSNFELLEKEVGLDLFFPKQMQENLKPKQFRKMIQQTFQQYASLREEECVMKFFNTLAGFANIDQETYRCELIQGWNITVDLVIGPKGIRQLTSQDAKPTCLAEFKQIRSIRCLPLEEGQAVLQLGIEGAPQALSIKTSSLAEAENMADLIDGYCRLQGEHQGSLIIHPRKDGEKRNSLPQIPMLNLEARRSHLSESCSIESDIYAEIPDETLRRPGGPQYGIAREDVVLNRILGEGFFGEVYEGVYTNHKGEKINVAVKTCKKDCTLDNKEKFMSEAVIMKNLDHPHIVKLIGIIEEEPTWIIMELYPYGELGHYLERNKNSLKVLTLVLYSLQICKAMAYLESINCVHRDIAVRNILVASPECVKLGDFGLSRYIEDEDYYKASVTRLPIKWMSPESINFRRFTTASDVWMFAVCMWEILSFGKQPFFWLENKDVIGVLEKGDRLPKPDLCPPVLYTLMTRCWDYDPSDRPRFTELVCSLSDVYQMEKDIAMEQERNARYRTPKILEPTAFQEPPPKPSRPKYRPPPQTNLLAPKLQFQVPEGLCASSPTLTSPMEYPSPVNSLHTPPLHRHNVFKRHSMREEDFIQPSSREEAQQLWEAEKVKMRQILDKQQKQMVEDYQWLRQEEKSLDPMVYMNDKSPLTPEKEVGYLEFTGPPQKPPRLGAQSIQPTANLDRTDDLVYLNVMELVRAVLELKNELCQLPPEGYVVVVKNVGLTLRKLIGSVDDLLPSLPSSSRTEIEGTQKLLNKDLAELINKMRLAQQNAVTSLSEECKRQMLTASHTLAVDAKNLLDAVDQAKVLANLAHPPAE
Sequence of Platelet-derived growth factor receptor alpha (Homo sapiens), P16234 [T674I] (P16234 whole entry T674I): as the sequence (P16234 whole entry) above, with T674I counted along it

Regarding `COC(=O)Nc1nc2cc(Oc3ccc(NC(=O)Nc4ccccc4)cc3)ccc2[nH]1`, the inhibition in assay [1] turned out to be 2.88%; in assay [2] it was 38.5%; in assay [3], 66.6%; in assay [4] it was 0.57%; in assay [5], 5.23%; in [6], 53%. Besides, the inhibition in [7] was found to be 93.9%; in assay [8], 62.7%; in [9], 84.8%; in assay [10] it was 7.12%; in assay [11], 20.8%; in assay [12] it was 1.73%. For the same molecule, the inhibition is 1.93% in assay [13]; -1.17% in assay [14]; 6.99% in assay [15]; 11.1% in assay [16]; 26.6% in assay [17]; 8.3% in [18]. Further, the results for the inhibition in assay [19] and in assay [20] were 13.8% and 15.3%, respectively.
On to `COc1cc(N2CCN(C(C)C)CC2)ccc1Nc1nc(Nc2cccc(F)c2C(=O)O)c2cc[nH]c2n1`, for which the inhibition worked out at 10.5% in assay [1]; 11.3% in [2]; 12.8% in assay [3]; 3.04% in assay [4]; 3.08% in assay [5]; 7.14% in assay [6]. Also, the inhibition in [7] stood at 8.84%; in assay [8], 5.91%; in assay [9] it was 5.37%; in assay [10], 7.62%; in [11], 6.82%; in [12], 4.04%. The inhibition came out at 4.07% in assay [13]; 90.6% in assay [14]; 96.4% in assay [15]; 4.88% in [16]; 5.6% in [17]; 3.85% in [18]. Moreover, the inhibition in [19] was 12.1%; in assay [20] it was 4.5%.
As for `CCOc1ccc2c(-c3ccnc(Nc4cc(OC)cc(C(F)(F)F)c4)n3)cnn2n1`, the inhibition in assay [1] is 5.37%; in [2], 6.45%; in assay [3], 30%; in assay [4], 2.97%; in assay [5], 18.4%; in assay [6], 2.28%. For the same molecule, the inhibition in assay [7] is 8.05%; in [8] it was 6.9%; in assay [9], 33.4%; in [10], 7.05%; in [11] it was 29.3%; in assay [12], -0.17%. For the same molecule, the inhibition is -0.61% in [13]; 4.61% in assay [14]; 21.2% in [15]; 2.73% in assay [16]; 13.2% in assay [17]; 1.94% in assay [18]. In addition, the inhibition in assay [19] is 5.01%; in [20], 2.94%.
Turning to `CCS(=O)(=O)c1ccc(OC)c(Nc2ncc(-c3cccc(F)c3)o2)c1`, the inhibition was 16.3% in assay [1]; 21.1% in assay [2]; 70.7% in [3]; 11.3% in assay [4]; 41.5% in assay [5]; 5.36% in assay [6]. Further, the inhibition in assay [7] stood at 17.3%; in [8], 21.4%; in assay [9], 68.7%; in [10] it was 35.7%; in assay [11], 83.5%; in assay [12] it was 10.5%. Further, the inhibition in [13] turned out to be 46.4%; in [14], 11%; in [15] it was 22.9%; in assay [16], 13.5%; in [17] it was 56.6%; in assay [18], 7.78%. The inhibition amounted to 33.8% in assay [19] and 15.9% in assay [20].
In the case of `CS(=O)(=O)CCNCc1ccc(-c2ccc3ncnc(Nc4ccc(OCc5cccc(C(F)(F)F)c5)cc4)c3c2)o1`, the inhibition in [1] was determined as 9.15%; in [2], 9.67%; in assay [3], 15.9%; in assay [4] it was 0.59%; in assay [5] it was 1.85%; in [6] it was 5.53%. The inhibition in [7] amounted to 12.3%; in [8], 4.16%; in assay [9] it was 14.6%; in assay [10] it was 7.32%; in assay [11], 13.6%; in assay [12], 2.67%. In addition, the inhibition was determined as 3.25% in assay [13]; 1.85% in [14]; 12.6% in assay [15]; 3.22% in [16]; 2.84% in assay [17]; 3.51% in assay [18]. The inhibition in assay [19] was determined as 7.73%; in assay [20] it was 5.55%.
`Cc1cc(O)cc(C)c1/C=C/c1cncc(C(=O)OC(C)(C)C)c1`: the inhibition stood at 3.99% in assay [1]; 9.43% in [2]; 42.6% in assay [3]; 5.23% in assay [4]; 14.7% in assay [5]; 4.63% in assay [6]. Besides, the inhibition was 5.73% in assay [7]; 14.4% in assay [8]; 51% in assay [9]; 9.17% in assay [10]; 43.3% in assay [11]; 3.51% in assay [12]. Also, the inhibition in assay [13] turned out to be 20.1%; in [14] it was 13.2%; in assay [15], 7.22%; in [16], 5.39%; in assay [17] it was 7.34%; in [18] it was 3.42%. Also, the results for the inhibition in assay [19] and in [20] were 11.6% and 4.05%, respectively.
